The list is not random: actives were taken first. Their share in the collection is about 6%.
15-hLO inh: 15-hLO (ALOX15) enzyme inhibition; P16050; 1.4% of 74,000 active; AID 887; purified 15hLO-1, xylenol orange hydroperoxide absorbance; Potency, µM (top dose mostly 57.1 µM), most hits filed as inhibitors; further: nearly all actives have a fitted effect of over 55% in size
Target sequence (P16050 whole entry, looked up): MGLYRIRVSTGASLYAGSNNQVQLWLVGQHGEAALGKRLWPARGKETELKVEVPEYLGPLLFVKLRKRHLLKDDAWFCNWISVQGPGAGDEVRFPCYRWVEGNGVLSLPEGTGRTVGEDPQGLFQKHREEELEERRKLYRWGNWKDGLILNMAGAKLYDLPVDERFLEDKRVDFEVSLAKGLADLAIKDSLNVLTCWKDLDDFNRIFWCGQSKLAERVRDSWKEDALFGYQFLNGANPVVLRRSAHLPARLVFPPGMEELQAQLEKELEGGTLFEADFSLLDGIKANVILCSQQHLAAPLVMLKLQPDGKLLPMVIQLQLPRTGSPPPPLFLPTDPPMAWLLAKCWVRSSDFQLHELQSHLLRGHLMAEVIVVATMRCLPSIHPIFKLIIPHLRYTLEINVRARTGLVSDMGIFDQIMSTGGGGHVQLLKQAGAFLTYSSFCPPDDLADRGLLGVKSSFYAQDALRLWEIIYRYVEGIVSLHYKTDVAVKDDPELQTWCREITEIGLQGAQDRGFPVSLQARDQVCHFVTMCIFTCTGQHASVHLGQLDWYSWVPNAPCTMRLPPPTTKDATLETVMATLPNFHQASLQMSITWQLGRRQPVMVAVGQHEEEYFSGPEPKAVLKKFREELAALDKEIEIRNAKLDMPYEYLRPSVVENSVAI
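Quantitative HTS in 25 mM Hepes pH 7.5 containing 0.01% Triton X-100: human 15hLO-1 at 40 nM, arachidonic acid at 50 uM, 6 min turnover. Product quantified via ferrous oxidation/xylenol orange, 573:405 nm absorbance ratio.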
DNA Pol III inh: blocks replication by bacterial DNA polymerase III holoenzyme; 0.25% of 71,000 active; AID 603; Potency, µM (series often up to 57.1 µM); reconstituted DNA polymerase III holoenzyme replication, biochemical
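Reconstituted *E. coli* holoenzyme (0.35 nM Pol III, 1 nM beta, 154 nM SSB, 2 nM primase) was preincubated with compound for 15 min at RT. Synthesis on 1.4 nM ssM13Gori ran 35 min, then was stopped with PicoGreen/EDTA and read as dsDNA fluorescence.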
ERK AVP inh: blocks ERK signaling stimulated by vasopressin; HEK293-V1b, vasopressin-stimulated pERK AlphaScreen; AID 995; Potency, µM (doses to about 57.5 µM), usual class: inhibitors; 0.99% of 72,000 active; further: nearly all actives have a fitted effect of over 55% in size
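Phosphorylated ERK1/2 detected via AlphaScreen bead proximity in lysates of V1b-expressing HEK293 cells given 25 nM vasopressin for 5 min after 30 min compound exposure (37 °C). AC50 from Hill equation; basal DMSO 0%, vasopressin 100%.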
Tau filament bind: binders of human tau filaments | P10636 | recombinant tau filaments, thioflavin S fluorescence, 15 h; filaments grown with octadecylsulfate alongside compound | Potency, µM (doses to about 57.1 µM) | 2% of 71,000 active;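 further: actives lower thioflavin S fluorescence by blocking filaments or displacing dye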
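Quantitative HTS: thioflavine S signal from ODS-induced tau filaments, excited at 450 nm, emission 510 nm. Conditions: 1 uM tau, 30 uM ODS, 15 h at 37 C, pH 7.4.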
FLuc inh: blocks Photinus pyralis firefly luciferase activity; P08659; purified firefly luciferase, luminescence, 8 min; Potency, µM (doses to about 57.1 µM), most hits filed as inhibitors; 2.2% of 72,000 active; AID 411; further: nearly all actives have a fitted effect of over 40% in size
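Compounds were tested as concentration series (qHTS) against purified P. pyralis luciferase with luciferin and 10 uM ATP in 50 mM imidazole pH 7.2, 50 mM KCl, 7 mM MgCl2, 0.01% Tween 20, 0.05% BSA. Luminescence was read after 8 min at ambient temperature.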
PK Bst: pyruvate kinase (B. stearothermophilus) modulation. AID 361. purified pyruvate kinase, luminescence ATP production; ribose 5-phosphate activator present at AC10. Potency, µM. 1.2% of 51,000 active; in the data active means potency below about 11 µM; inconclusive means mostly about 12 µM to 25 µM;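 the screen sought inhibitors and activators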
Each line names hits and unclear results; the compound was inactive in the other large screens. Unless noted, the call rests on the fitted dose curve; in most records, active means well fitted curve in the direction sought with a large enough effect; inconclusive means small, poorly fitted or top-dose-only effect, or another doubt; inactive means no such curve, though single readings can be large; an effect the other way counts as inactive or inconclusive.

CC(=O)Nc1cccc(C(=O)Nc2ccccc2C(=O)O)c1	none
COc1cccc(-c2cc(C(=O)Nn3cnnc3)c3ccccc3n2)c1	FLuc inh 3.2µM (no result: PK Bst)
O=C(c1ccc(Cl)cc1)N1CCCCC(Sc2nnc(-c3ccc4c(c3)OCO4)o2)C1=O (configuration not stated)	FLuc inh 13µM (no result: PK Bst)
CCOc1cc(NC(=O)c2ccco2)c(OCC)cc1NC(=O)Cc1cccc(OC)c1	15-hLO inh inconclusive, Tau filament bind 10µM
CN1CCN(c2ncnc3ccc(-c4cccc(NS(C)(=O)=O)c4)cc23)CC1	ERK AVP inh 3.2µM (no result: PK Bst)
Cc1ccc(C2NC(=O)c3c(sc4c3CCN(C)C4)N2)s1 (configuration not stated)	15-hLO inh inconclusive (no result: PK Bst)
COc1cccc(Cn2c(=O)c(-c3cccs3)nc3cnc(N4CCNCC4)nc32)c1	none (no result: PK Bst)
N#CC1=C(N)S[C@H](C(=O)C23CC4CC(CC(C4)C2)C3)[C@H]1c1ccncc1	15-hLO inh 12.6µM
CN(C)S(=O)(=O)c1ccc(C(=O)Nc2ccccc2C(=O)O)cc1	FLuc inh inconclusive
Fc1ccc(C(c2ccc(F)cc2)N2CCN(C/C=C\c3ccccc3)CC2)cc1	ERK AVP inh inconclusive (no result: PK Bst)
CN[C@@H]1[C@H](O)[C@H](NC)[C@@H]2O[C@]3(O)C(=O)C[C@@H](C)O[C@H]3O[C@@H]2[C@H]1O	Tau filament bind 40µM (no result: 15-hLO inh, ERK AVP inh, PK Bst)
O=C(c1ccccc1)N1CCCCC(Sc2nnc3ccccn23)C1=O (configuration not stated)	none
CC(C)N(C(=O)Nc1ccc2nccnc2c1)C(C)C	none (no result: DNA Pol III inh, ERK AVP inh, Tau filament bind, FLuc inh, PK Bst)
O=c1cnc2cnc(Nc3ccccc3)nc2n1CCc1ccccc1	none (no result: PK Bst)
CCN(CC)CCCn1c(-c2ccccc2)nc2c(NCCOC)nc(C)nc21	none (no result: FLuc inh, PK Bst)
CCOC(=O)OCC1OC(CCc2ccccc2)CCC1Oc1ccc(OC)cc1 (configuration not stated)	none (no result: DNA Pol III inh, Tau filament bind, FLuc inh, PK Bst)
COc1cccc(-c2cc(C(=O)N3CCN(c4ncccn4)CC3)c3ccccc3n2)c1	ERK AVP inh inconclusive, FLuc inh 6.3µM (no result: PK Bst)
O=C(c1cnccn1)N1CCC[C@@]2(CCN(Cc3cc(C(F)(F)F)cc(C(F)(F)F)c3)C2)C1	none (no result: PK Bst)
COc1cccc(-c2cncnc2NCc2cccc(C)c2)c1	none (no result: PK Bst)
CC(C)(C[C@@]1(C)NC(=O)NC1=O)OCc1ccccc1	none (no result: PK Bst)
COc1cc(NC(=O)NCCN2CCN(c3ccc(Cl)cc3)CC2)ccc1C	15-hLO inh inconclusive, ERK AVP inh inconclusive, Tau filament bind 13µM
C[C@@H](Cc1ccccc1)Nc1ncnc2c1ncn2[C@@H]1O[C@@H](CO)[C@H](O)[C@@H]1O	none (no result: PK Bst)
Cc1cccc(OCC(=O)Nc2cccc(O)c2)c1	ERK AVP inh inconclusive (no result: PK Bst)
O=C(CCN1C(=O)c2ccccc2C1=O)Nc1ccc(-c2cn3ccsc3n2)cc1	none
O=C(Oc1ccccc1)c1ccc(-n2cnnn2)cc1	none
CCC(=O)Nc1cccc(NC(=O)COc2ccc(OC)cc2)c1	FLuc inh 20µM (no result: PK Bst)
COc1cc(C2Nc3cccc4cccc(c34)N2)cc(OC)c1O	Tau filament bind 3.98µM
COc1cccc(-c2cc(C(=O)Nc3ccccc3SC)no2)c1	FLuc inh 20µM (no result: PK Bst)
Cc1ccc(-n2sc3ccccc3c2=O)cc1S(=O)(=O)N1CCCCC1	15-hLO inh 0.501µM, FLuc inh 15.8µM
COc1cc(OC)c(C2CC(=O)N3CN(c4ccc(C)cc4)CSC3=C2C#N)cc1OC (configuration not stated)	15-hLO inh inconclusive
c1ccc2c(c1)CCN(c1nc3cc4c(cc3s1)OCCO4)C2	15-hLO inh 4µM, FLuc inh 0.32µM, PK Bst 0.44
COc1ccc2nc3cc(Cl)ccc3c(Nc3ccc(O)c(CN4CCN(C)CC4)c3)c2c1	DNA Pol III inh 5.01µM, Tau filament bind 0.251µM (no result: PK Bst)
CC1=C(CC[C@H](C)CO)O[C@@H]2C[C@@H]3[C@H]4CC[C@H]5C[C@@H](O)CC[C@]5(C)[C@@H]4CC(=O)[C@@]3(C)[C@@H]12	none (no result: PK Bst)
CCN(CC)c1nc(C#N)cc(-c2ccc(OC)cc2)n1	Tau filament bind 13µM
CCCC(=O)Nc1ccc(N2CCN(C(=O)CCC)CC2)cc1	none
CCCC(c1nnnn1Cc1ccc(F)cc1)N1CCN(C2CCCCC2)CC1 (configuration not stated)	15-hLO inh inconclusive, ERK AVP inh 32µM
O=C1C2=C(Nc3ccccc3SC2c2ccco2)c2ccccc21 (configuration not stated)	15-hLO inh inconclusive, ERK AVP inh inconclusive, Tau filament bind 4µM (no result: PK Bst)
O=C(O)CN(CCN(CC(=O)O)CC(=O)O)CC(=O)O.[Cu]	none (no result: PK Bst)

Bioassay records (PubChem)
